Among the data in PubChem BioAssay (EPA / NIEHS) are AC50 values, retold here.

Where “and” joins values, the source holds several entries; their conditions need not be identical. Equal entries are not always repeated. Calls of active or inactive are those of the source. The calls were made as follows: active = hit-call score of the fitted dose curve at least 0.9, where 1 is the maximum; inactive = score below 0.9.

This assay deals with TTR (gene 7276). Description: CCTE_GLTED_hTTR_0.125uM: CCTE's human Transthyretin (hTTR) Inhibition Assay, with 0.125uM TTR, Great Lakes Toxicology and Ecology Division (GLTED) Lab (AID 2284431).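 Also: hits lower the fluorescence signal relative to DMSO baseline.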 Put shortly:
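Activity is defined as decreased ANSA fluorescence (ex 380, em 475) from human transthyretin, 0.125uM, following 2-hour chemical exposure in a cell-free setup, with DMSO as baseline.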
As to `Cc1cc(Cl)ccc1O`, the AC50 (commonly the concentration at which the activity in the assay is half-maximal) was 14.9 µM (active). In the case of `COc1nn(C(=O)NS(=O)(=O)c2ccccc2OC(F)(F)F)c(=O)n1C`, the AC50 was 9.99 µM (active). Then `Oc1cc(Cl)c(Cl)cc1Cl`, with 0.114 µM (active); and `O=S1(=O)OC(c2cc(Br)c(O)c(Br)c2)(c2cc(Br)c(O)c(Br)c2)c2ccccc21`, with 0.109 µM (active).

Turning to `O=C(O)COc1cc(Cl)c(Cl)cc1Cl`, the AC50 was 0.692 µM (active). The value for `O=C(CBr)c1ccc(O)cc1` was 4.69 µM (active). Then `Oc1c(Br)cc(Br)cc1Br`, with 0.0287 µM (active).

In the case of `O=C1c2ccccc2C(=O)C1C(=O)C(c1ccccc1)c1ccc(Cl)cc1` (configuration not stated), the AC50 is 3.48 µM (active). Then `CCCCCCCCCCCCOS(=O)(=O)O`, with 2.56 µM (active) and 5.11 µM (active). Then `Cc1cc(Cl)ccc1OCCCC(=O)O`, with 2.64 µM (active); and `CCOCn1c(-c2ccc(Cl)cc2)c(C#N)c(Br)c1C(F)(F)F`, with 0.0346 µM (active).

Regarding `Nc1ccc(N)cc1`, the AC50 is 2.42 µM (active).

For the compound `CCOP(=S)(OCC)O/N=C(\C#N)c1ccccc1`, the AC50 was 2.07 µM (active). As to `O=[N+]([O-])c1ccccc1O`, the concentration at half-maximal activity (AC50) was 34.8 µM (active) and 21.1 µM (active). The value for `CCCCCCCCCCCCc1cccc(S(=O)(=O)O)c1` was 6.89 µM (active). Then `O=C(NC(=O)c1c(F)cccc1F)Nc1cc(Cl)c(OC(F)(F)C(F)C(F)(F)F)cc1Cl` (configuration not stated), with 2.76 µM (active); and `O=[N+]([O-])c1ccc(Cl)c([N+](=O)[O-])c1`, with 4.83 µM (active).
